Results taken from PubChem BioAssay AID1851 (National Center for Advancing Translational Sciences (NCATS), 2009).
In all, about 16,000 compounds went through this assay and about 5,700 (36%) were called active. About 24% were inconclusive and are not listed. The call rests on the fitted dose curve; in most records, active means well fitted curve in the direction sought with a large enough effect; inconclusive means small, poorly fitted or top-dose-only effect, or effect the other way; inactive means no such curve, though single readings can be large or run the other way. This is one part of the list.

Target: Cytochrome P450 1A2 (Homo sapiens) (UniProt P05177)
Assay: Cytochrome panel assay with activity outcomes
Conditions: recombinant CYP, pro-luciferin dealkylation, luminescence, p450-cyp1a2; series mostly up to 57.1 µM; activity, negative = inhibition: at the top concentration
On the % scale 0 is the no-effect control and ±100 the full control effect.

Sequence of Cytochrome P450 1A2 (Homo sapiens) (P05177 whole entry, looked up): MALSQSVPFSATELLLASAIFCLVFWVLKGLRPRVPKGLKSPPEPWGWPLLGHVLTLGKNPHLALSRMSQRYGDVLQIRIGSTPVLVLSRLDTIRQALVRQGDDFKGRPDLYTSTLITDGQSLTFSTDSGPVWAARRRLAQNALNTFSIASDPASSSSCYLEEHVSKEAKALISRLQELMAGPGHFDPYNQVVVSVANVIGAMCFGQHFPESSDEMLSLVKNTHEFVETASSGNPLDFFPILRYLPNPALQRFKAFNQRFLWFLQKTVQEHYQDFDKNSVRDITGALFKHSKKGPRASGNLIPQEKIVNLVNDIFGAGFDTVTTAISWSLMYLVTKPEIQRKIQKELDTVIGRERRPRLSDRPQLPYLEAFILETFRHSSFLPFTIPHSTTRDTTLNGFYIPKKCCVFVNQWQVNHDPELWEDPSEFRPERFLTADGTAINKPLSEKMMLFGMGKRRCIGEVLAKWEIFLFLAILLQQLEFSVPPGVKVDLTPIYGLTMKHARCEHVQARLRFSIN

activity, negative = inhibition, inactive:
CC[C@H](C(=O)c1cccs1)C(O)(C(F)(F)F)C(F)(F)F -17.5% [at 2.29 µM]
Cc1noc(C)c1C(=O)OCC(=O)NC(c1ccccc1)c1ccccc1 -5.73%
COC(=O)[C@@H](NC(=O)Nc1ccc(C(C)=O)cc1)C(C)C -4.26%
O=C(O)CSc1ncccc1[N+](=O)[O-] 2.52% [at 11.4 µM]
Cc1nnc(NC(=O)CSc2ncnc3c2cnn3-c2ccccc2C)s1 1.29%
Cc1cc(-c2c(C)[nH]n(-c3ccccc3)c2=O)n(-c2ccccc2)n1 -7.47%
CCCNC(=O)CC(NS(=O)(=O)c1ccc(Cl)cc1)c1ccco1 (centres undefined) -15.2%
C[C@@H](C(=O)Nc1ccc2ccccc2c1)[C@H]1C[C@]1(C)[C@H](NC(=O)Oc1ccc(F)cc1)c1ccccc1 -20.8%
CCCCn1nc2cc(C(=O)NCC3CC3)ccc2c1OCC -28.4%
CCNc1ncc2nc(-c3ccc(Cl)cc3)c(=O)n(Cc3cccc(OC)c3)c2n1 -13.6%
NC(=O)NC(=O)[C@H]1CCCC[C@@H]1C(=O)O -6.09% [at 11.4 µM]
C=CCn1c(SCC(=O)Nc2c(C)n(C)n(-c3ccccc3)c2=O)nc2sc(C)c(-c3ccccc3)c2c1=O -3.98%
CCc1ccc(C(=O)COC(=O)C(Cc2ccccc2)NC(=O)C2CCC(C)CC2)cc1 (centres undefined) -7.88%
CCOC(=O)[C@]1(CC(=O)O)CCCC1=O -12.7% [at 11.4 µM]
O=C1C=CC(=Nc2cccc3c(N=C4C=CC(=O)O4)cccc23)O1 -14% [at 11.4 µM]
C/C(CCN1CCCCc2nc(C)c(C)cc21)=N\OC[C@@H](O)[C@@H]1O[C@@H]2OC(C)(C)O[C@@H]2[C@H]1O -3.55% [at 11.4 µM]
COc1ccc(-c2nn(-c3ccccc3)cc2/C=N/NC(=O)c2ccc3c(c2)OCO3)cc1 -8.19%
CCc1cc2c(nc1CC)CCN(CC/C(C)=N/O[C@@H](C)CN1CCCc3nc(C)c(C)cc31)C2 5.54% [at 11.4 µM]
COCCN1CN=C(Nc2nc3ccccc3s2)NC1 -46.1%
O=C(c1ccncc1)N1CCC2(CCN(Cc3ccccc3)CC2)CC1 6.61%
C#CCn1c(S(=O)(=O)Cc2ccc(OC)cc2)nc(-c2ccccc2)c1-c1ccccc1 -22.5%
CC(C)OC(=O)c1cccc(C(=O)Oc2ccc(Br)cc2)n1 -28.5%
CC(C)=CCC/C(C)=C/CO/N=C1/C[C@@H](O)[C@@H](O)[C@@H]2[C@@H]3C(=O)N(Cc4ccccc4)C(=O)[C@H]3CC[C@@H]12 4.86% [at 11.4 µM]
NCCNCC1CCNCC1 -3.59% [at 2.29 µM]
c1ccc2c[n+](Cc3ccnc4ccccc34)ccc2c1 -21.8% [at 2.29 µM]
CC(C)(C)c1cc2c(O)c(c1)Cc1cc(C(C)(C)C)cc(c1O)Cc1cc(C(C)(C)C)cc(c1O)Cc1cc(C(C)(C)C)cc(c1O)Cc1cc(C(C)(C)C)cc(c1O)Cc1cc(C(C)(C)C)cc(c1O)Cc1cc(C(C)(C)C)cc(c1O)Cc1cc(C(C)(C)C)cc(c1O)C2 -14.2% [at 11.4 µM]
Cc1nc2c(C#N)c(C)[nH]n2c(=O)c1Cc1ccccc1 -11.3%
CCOC(=O)C(C)Sc1nnc(CNC(=O)c2ccc(OC)cc2)n1C1CCCCC1 (centres undefined) -16.8%
CC(C)(C)CNCCO 6.23% [at 2.29 µM]
C/C(CCC(=O)OC[C@@H]1O[C@H](C#Cc2ccccc2)C=C[C@@H]1Oc1ccc(C)cc1)=N/OC[C@@H](C)[C@H](OCc1ccccc1)C(C)C -1.97% [at 11.4 µM]
NS(=O)(=O)c1ccc(N=Nc2ccc(O)c(C(=O)O)c2)cc1 -20.9% [at 11.4 µM]
Cc1nc(CN2CCCCC2)c(O)c(=O)[nH]1 -7.06% [at 11.4 µM]
C=C(C)COc1ccc2c(c1)CCC1C2CC[C@]2(C)C(=O)/C(=N/O)CC12 (some centres undefined) -13.8% [at 11.4 µM]
O=C(O)[C@H](CCc1ccccc1)N1C(=O)c2ccccc2C1=O -9.63% [at 2.29 µM]
NC(N)=NC(N)=Nc1c(F)c(F)c(F)c(F)c1F 10.9% [at 2.29 µM]
C[N+]1(CC(=O)OCCCc2ccccc2)CCOCC1 9.57%
COc1ccc(CNCCC(c2ccc(OC(C)C)cc2)C(C)C)cc1OC (centres undefined) -12.1%
N#Cc1ccc(CN2CCC3(CC2)CCN(C(=O)c2csnn2)CC3)cc1 12.3%
O=S(=O)(NC1CCN(Cc2ccccc2)CC1)c1cccc2cccnc12 -20.6%
COc1ccc(C(=O)N2CCC3(CCCN(CC(C)C)C3)CC2)cc1 -16.6%
CC(=O)N1c2ccc(S(=O)(=O)CCC(=O)O)cc2CC1C (centres undefined) 3.83%
COc1ccc(C2(C(=O)N3CCOCC3)CCCC2)cc1 -1.36%
O=C(C(Cc1ccccc1)N1C(=O)C2C3CCC(C3)C2C1=O)N1CCCCC1 (centres undefined) 10.3%
CN[C@]1(C)[C@@H]2CC[C@@H](C2)C1(C)C -2.74%
CCCCCCCCN1C(=O)N(C)C(N(O)C(=O)NC)C1(C)C (centres undefined) 15.6%
COc1ccc(C(=O)O/N=C/c2ccc(S(=O)c3ccc(Cl)cc3)nc2)cc1 (centres undefined) -7.11%

AC50, active:
CN(C)/C=C/C(=O)c1ccc(F)cc1 11200 nM
O=C(CCc1nc(-c2ccccc2)no1)NCCc1ccccc1 2820 nM
Cc1ccsc1-c1nc(-c2ccccc2)c(-c2ccccc2)[nH]1 1120 nM
Cc1ccc(NC(=O)NCCCc2ccccc2)cc1 3550 nM
O=C(Nc1nc(-c2ccccc2)cs1)c1cccc([N+](=O)[O-])c1 1410 nM
O=C(c1ccco1)N1CCC[C@@]2(CCN(C(c3ccccc3)c3ccccc3)C2)C1 25100 nM
CCC1CCc2c(c3ccccc3[nH]c2=O)O1 (centres undefined) 562 nM
COc1ccccc1-c1ccc2ncnc(NCCN3CCOCC3)c2c1 15800 nM
CCCn1c(=O)c2[nH]c(C3CCCC3)nc2n(CCC)c1=O 251 nM
CCCCOC(=O)Nc1ccccc1C(=O)OC 2000 nM
CCNc1ncc2nc(C)c(=O)n(CCc3ccccc3)c2n1 1580 nM
Cn1c(-c2sccc2OCc2ccccc2)n[nH]c1=S 355 nM
CCNc1ncc2nc(CCc3ccccc3)c(=O)n(CCOC)c2n1 2000 nM
CCCCN(C)Cc1c(C)[nH]c2ccc(Cl)cc2c1=O 5010 nM
O=C(Nc1cc(C(F)(F)F)ccc1-n1cncn1)c1ccc(Br)cc1 562 nM
Cn1c(=O)c2c3c(sc2n2cnnc12)CCC3 8910 nM
Cc1ccc(CNC(=O)Cc2csc(Nc3nc(=S)[nH]c4ccccc34)n2)cc1 3160 nM
COc1ncc2nc(-c3ccc(Cl)cc3)c(=O)n(C[C@H]3CCCO3)c2n1 501 nM
CC(=O)N1CCC2(CCCN(c3cccc(-c4ccccc4)c3)C2)CC1 5010 nM
Cc1ccc2nc(Nc3ccccc3O)nc(-c3ccccc3)c2c1 1780 nM
N/C(=N\OC(=O)Cc1ccc(Cl)cc1)c1cccnc1 11200 nM
Cc1ccc(C)c(-c2cc(C(=O)Nc3nccs3)c3ccccc3n2)c1 891 nM
N=C(N)c1ccc(N=Nc2c(O)ccc3c2[nH]c2ccccc23)cc1 1580 nM
COC(=O)[C@@H]1C[C@H]1[C@@H](NC(=O)Oc1ccc(F)cc1)c1ccccc1 3160 nM
COc1ccccc1-c1cc(Nc2ccc(F)cc2)ncn1 2000 nM
O=C(Nc1cccnc1)c1ccc2snnc2c1 63.1 nM
Cc1cc(NC(=O)c2ccccc2Cl)c(C(C)C)cc1O 3550 nM
CC(=O)NCCNc1ncnc2ccc(-c3ccccc3C)cc12 631 nM
COC(=O)c1ccccc1NC(=O)c1ccc(Cn2cc(Cl)cn2)o1 1580 nM
Cc1ccccc1Oc1ncnc2sccc12 12600 nM
CCOC(=O)c1c(-c2ccccc2)nc2c(C)cccn12 708 nM
CC(=O)c1cccc(NC(=O)CSCc2ccccc2)c1 2000 nM
Cc1ccc(OCCNC(=O)c2cncc(Br)c2)cc1C 14100 nM
COc1ccccc1-c1nccc(NCc2cccnc2)n1 200 nM
Cc1sc(N/N=C/c2cccnc2)nc1-c1ccccc1 63.1 nM
COc1ccccc1-c1nccc(NCc2cccc(C)c2)n1 631 nM
N#CCCn1c(=O)c(-c2ccccc2)nc2cnc(OCc3ccccc3)nc21 3160 nM
O=C(c1ccccc1)[C@H](Nc1ccc2ccccc2c1)c1ccccc1 794 nM
CCCOc1ccccc1-c1nc2n[nH]nc2c(=O)[nH]1 3980 nM
COc1ccc(NC(=O)c2ccc(COc3ccccc3)o2)cc1 2510 nM
c1csc(CNc2ncncc2-c2ccc3c(c2)OCO3)c1 200 nM
O=[N+]([O-])c1cccc(/C=N\Nc2ccc3ccccc3n2)c1O 794 nM
C=CCSc1nn2c(=O)c3ccccc3nc2s1 1000 nM
O=C(CCNC(=O)c1ccccc1)OCN1C(=O)c2ccccc2C1=O 2240 nM
O=C(Nc1cccc(F)c1)N1CCCC2(CCN(C(=O)c3ccncc3)CC2)C1 12600 nM
c1ccc(-c2nnc(SCCC3OCCCO3)o2)cc1 1780 nM
c1cnc(Nc2nc(-c3ccc4ccccc4c3)cs2)nc1 224 nM
C/C(=N\Nc1ccc([N+](=O)[O-])cc1)c1cccc(N)c1 1260 nM
